This passage reports sensor-assay potency score (higher = more potent) results from the OligoGym collection.
Further: reference of the scale not given here.

One assay has as its target SECISBP2L. Description: pooled miR-30 sensor sort-seq; sequence = guide strand. As to conditions: shRNA.
Consider TTTCTGAATACTCTTGAGCTGT, for which the sensor-assay potency score (higher = more potent) is -0.537.

TAGTCCAGTATCTTCCTGGGAA came in with a sensor-assay potency score (higher = more potent) of -0.242.

The sequence TTCCTGGGAAACAATCTCCTGT returned a sensor-assay potency score (higher = more potent) of -0.00713.

As for TTGAAACCCATCTTCATCCTGT, the sensor-assay potency score (higher = more potent) was found to be 0.983.

On to TTGCTGTGAAGCATCTACCAGA, for which the sensor-assay potency score (higher = more potent) was -0.408.

Sequence TAGCTGAGGTAGTACTGCCTGT showed a sensor-assay potency score (higher = more potent) of -0.712.

TTGATCGACTATCAGGACCTGC registered a sensor-assay potency score (higher = more potent) of -0.0412.

On to TTGTTGAATATTCTCATCCTTA, for which the sensor-assay potency score (higher = more potent) was -0.343.

TACGCTAACAGGAACCAGCTTG: the sensor-assay potency score (higher = more potent) is -0.34.

The sequence TATAACATTATAGAGAGCCTCA displayed a sensor-assay potency score (higher = more potent) of -0.0315.

In turn, TATAACACACTTGATCTTGTTT had a sensor-assay potency score (higher = more potent) of 0.0597.

The sequence TAGTGTGAAAAGAAGCTGCAGT registered a sensor-assay potency score (higher = more potent) of 0.417.

For another assay, the target named is SECISBP2. The assay is described as above. As to conditions: shRNA.
For TTCGCTTATGGTAACCATCTGA, the sensor-assay potency score (higher = more potent) stood at 0.0735.

TTTGACTGTATCTTCTCACAGT returned a sensor-assay potency score (higher = more potent) of 0.358.

In the case of TTGAGAGCAAACACAAAGGGAA, the sensor-assay potency score (higher = more potent) is -0.174.

In the case of TTTGTTGTAGGAAGGATCCGAA, the sensor-assay potency score (higher = more potent) is -0.00971.

Sequence TTTCAAACTATTCTCAGCGTAA returned a sensor-assay potency score (higher = more potent) of -0.344.

The sequence TTGACATCTGCTGATAACTTGA registered a sensor-assay potency score (higher = more potent) of -0.133.

Take TTTGATAACACTGCAGCTGGTT: the sensor-assay potency score (higher = more potent) came to 0.27.

The sequence TTTTCTTCTTAAACAGAGCTTT had a sensor-assay potency score (higher = more potent) of -0.323.

TAACACAAGCATCCACTTCTTT: the sensor-assay potency score (higher = more potent) was -0.191.

The sequence TTGCAGTTCAGGAAAGTCCAGT gave a sensor-assay potency score (higher = more potent) of -0.458.

The sequence TTCACTGTCAAACTTTTGCTGA came in with a sensor-assay potency score (higher = more potent) of -0.0289.

With TAACATTTTTAGGATCTGCTGA, the sensor-assay potency score (higher = more potent) stood at 0.162.

The target in the next assay is SELL. The assay is described as above. Particulars: shRNA.
Sequence TTAATCATTGAGAAACTTTTGT yielded a sensor-assay potency score (higher = more potent) of -0.0417.

In turn, TTATTGATGATTTCTACACATT yielded a sensor-assay potency score (higher = more potent) of -1.76.

TCACTTGACAGGTTGGTTCTGG returned a sensor-assay potency score (higher = more potent) of 0.848.

Regarding TAAATCTGTGTAATTGTCTCGG, the sensor-assay potency score (higher = more potent) amounted to 0.157.

Regarding TTGTCTCGGCAGAATCTTCTAG, the sensor-assay potency score (higher = more potent) is -0.184.

Turning to TTGATATAGATCTCCACGCAGT, the sensor-assay potency score (higher = more potent) is -0.218.

TTGTATGGCAACTAAATCTGTG: the sensor-assay potency score (higher = more potent) is -0.502.

Take TTTGACATATTGGACTAGGATT: the sensor-assay potency score (higher = more potent) is -1.37.

TTCAGTAAGAGATTTGTTGGTT had a sensor-assay potency score (higher = more potent) of 0.629.

TTCTCTTGGATTTCTTGCCTTT registered a sensor-assay potency score (higher = more potent) of 0.216.

In turn, TAATTGTCTCGGCAGAATCTTC returned a sensor-assay potency score (higher = more potent) of -1.3.

Consider TAGGATTTGACCAGATTCCAGA, for which the sensor-assay potency score (higher = more potent) was -0.318.

In a further assay the target is SELO. Described as above. As to conditions: shRNA.
For the sequence TTTCTCTGCACGCTGTCGCTGG, the sensor-assay potency score (higher = more potent) is -0.303.

The sequence TTCGCTGCATAGAAACTCCCGG displayed a sensor-assay potency score (higher = more potent) of 0.0168.

With TTTGGGATTACCATCATAGAAC, the sensor-assay potency score (higher = more potent) was -1.22.

The sequence TGTTTGTGAAGTCGGCACCGGT showed a sensor-assay potency score (higher = more potent) of -1.02.
